# In PubChem BioAssay AID588342 (National Center for Advancing Translational Sciences (NCATS), 2011):
# Among all 360,000 compounds or so, about 25,000 (6.9%) were called active. About 9% were inconclusive and are not listed. Calls come from the whole dose curve; as a rule, active = well fitted inhibition curve with a large enough effect; inconclusive = small, poorly fitted or top-dose-only effect; inactive = flat fitted curve, though single readings scatter. Shown is part of a subset that was picked to be rich in actives. A call without a number means that no potency is given here.
# Biological target: Luciferin 4-monooxygenase (Photinus pyralis) (UniProt P08659)
# Sequence (P08659 whole entry, looked up): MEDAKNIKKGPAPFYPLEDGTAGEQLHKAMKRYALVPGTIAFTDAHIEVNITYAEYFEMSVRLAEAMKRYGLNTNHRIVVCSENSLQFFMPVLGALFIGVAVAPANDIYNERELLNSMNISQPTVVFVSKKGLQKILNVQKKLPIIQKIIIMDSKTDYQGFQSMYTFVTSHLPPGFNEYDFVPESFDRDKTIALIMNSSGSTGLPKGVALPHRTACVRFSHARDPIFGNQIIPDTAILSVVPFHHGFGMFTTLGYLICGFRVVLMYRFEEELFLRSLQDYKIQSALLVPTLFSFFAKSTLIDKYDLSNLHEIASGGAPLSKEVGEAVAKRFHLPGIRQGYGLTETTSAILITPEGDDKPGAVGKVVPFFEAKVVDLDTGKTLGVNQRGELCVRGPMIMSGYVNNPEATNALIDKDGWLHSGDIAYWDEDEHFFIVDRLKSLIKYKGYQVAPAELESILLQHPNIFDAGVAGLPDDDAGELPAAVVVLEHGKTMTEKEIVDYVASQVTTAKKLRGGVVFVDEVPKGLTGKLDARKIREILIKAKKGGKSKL
# Assay: qHTS profiling assay for firefly luciferase inhibitor/activator using purifed enzyme and Km concentrations of substrates (counterscreen for miR-21 project); note: nearly all actives have a fitted effect of over 55% in size
# Details: purified FLuc, luminescence inhibition; series mostly up to 57.5 µM
# In short: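 Biochemical qHTS of compounds, final roughly 60 µM downward over six points, against 10 nM purified firefly luciferase using Km concentrations of substrates (10 uM D-luciferin, 10 uM ATP) in Tris acetate pH 7.5 buffer; luminescence output.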
# Potency is the fitted concentration of half-maximal effect.
row,SMILES,Potency
1,COc1ccc2c(CNCCc3ccccc3C)c(C(=O)O)n(Cc3ccccc3C)c2c1,inactive
2,COc1ccc2nc(SCC(=O)Nc3c(C)cc(C)cc3C)[nH]c2c1,inactive
3,CCc1ccc2nc3sc(C(=O)Nc4nnc(CC)s4)c(N)c3cc2c1,2.39 µM (active)
4,CC(NC(=O)c1cc(Sc2ccc(F)cc2F)nc2ccccc12)c1ccccc1 (stereo unspecified),inactive
5,FC(F)(F)c1cc(Nc2nc3ccccc3c3nncn23)ccc1Cl,inactive
6,CC1=NOC(=O)/C1=C\c1ccccc1,inactive
7,Cc1ccc(C(=O)Nc2ccc(OCc3cc(=O)n4c5c(sc4n3)CCCC5)cc2)cc1,inactive
8,CCC(=O)N1c2ccc(S(=O)(=O)CCC(=O)N3CCN(c4ccccc4)CC3)cc2CC1C (stereo unspecified),inactive
9,CCOc1cccc2c1OC1(CCCCC1)N1N=C(c3cccnc3)CC21 (stereo unspecified),19 µM (active)
10,CC(=O)Nc1ccc(NC(=O)[C@@H](NC(=O)c2cccc(C)c2)C(C)C)cc1,inactive
11,C/C(=N\NC(=O)Cc1ccc(Br)cc1)c1cccnc1,inactive
12,COC(=O)c1cccc(NS(C)(=O)=O)c1,inactive
13,O=C(/C=C/c1cn(-c2ccccc2)nc1-c1ccc2c(c1)OCCO2)NCCCN1CCOCC1,inactive
14,O=C(Cn1ncn2nc(-c3cccs3)cc2c1=O)NCc1cccc(Br)c1,inactive
15,CCCCCCC(=O)Nc1nc(C)c(-c2csc(Nc3cc(Cl)ccc3OC)n2)s1,inactive
16,CCOC(=O)N1CCc2c(sc3c2C(=O)NC(c2ccccc2F)N3)C1 (stereo unspecified),inactive
17,COc1ccc(C(=O)NNS(=O)(=O)c2ccc(C)cc2)cc1,inactive
18,Cc1ccccc1Nc1nc(N)nc(CSc2ccccc2)n1,2.13 µM (active)
19,Cc1ccc2nc(-c3cccc(Br)c3)cc(C(=O)Nn3cnnc3)c2c1,0.536 µM (active)
20,Cc1noc(/C=C/N(C)C)c1S(=O)(=O)N1CCCC(C(=O)Nc2cccc(F)c2)C1 (stereo unspecified),inactive
21,CN(Cc1ccccc1)c1ccc(-c2nc(-c3ccccc3)no2)cc1[N+](=O)[O-],inactive
22,Cc1cccc(C)c1Nc1nnc(SCC(=O)Nc2sccc2C#N)s1,inactive
23,COc1ccc(CCNC(=O)COC(=O)c2cc(=O)c3ccccc3o2)cc1,inactive
24,COc1ccc(C(C)(C)C)cc1NC(=O)CCN1C(=O)C2CCCCC2C1=O (stereo unspecified),inactive
25,O=C(CCNS(=O)(=O)c1ccc(Br)cc1)NCC1CCCO1 (stereo unspecified),inactive
26,Cc1csc(NC(=O)CSc2nnc(-c3cccnc3)o2)n1,inactive

row,SMILES,Potency
1,CN(C)c1ccc(C(CNS(=O)(=O)c2cc(F)ccc2F)N2CCOCC2)cc1 (stereo unspecified),inactive
2,O=C(CCCCn1c(=O)c2ccccc2n(CC(=O)Nc2cccc(C(F)(F)F)c2)c1=O)NCc1ccc2c(c1)OCO2,inactive
3,COc1ccc(COCC(O)CN2CCC(C(N)=O)CC2)cc1 (stereo unspecified),inactive
4,Cc1cccc(-n2c(SCC(N)=O)nc3c(oc4ccccc43)c2=O)c1,inactive
5,COc1cc(NC(=O)Cn2nc(-c3ccc(C)c(C)c3)ccc2=O)cc(OC)c1,inactive
6,COc1ccc(-n2nnnc2-c2nc3ccccc3s2)cc1,0.601 µM (active)
7,COC(=O)c1cc(NC(=O)c2nn(C)c(=O)c3ccccc23)cc(C(=O)OC)c1,inactive
8,CCOC(=O)c1c(NC(=O)c2cc(-c3ccc(Cl)cc3)on2)sc2c1CCCC2,inactive
9,COc1ccccc1-c1nnc(SCC(N)=O)o1,inactive
10,Cc1nnc(C)n1/N=C/c1ccc(C(C)C)cc1,inactive
11,CCSc1nnc(-c2cc3c(s2)-c2ccccc2CC3)o1,10.7 µM (active)
12,CCOc1ccc(-c2nnc(-c3ccco3)o2)cc1,0.953 µM (active)
13,O=C(NNC(=S)NC(=O)c1cn(-c2ccccc2)nc1-c1ccccc1)c1ccncc1,13.5 µM (active)
14,Cc1ccccc1N/N=C/c1ccc(N2CCOCC2)cc1,10.7 µM (active)
15,Cc1ccc2oc3c(c(=O)c2c1)C(c1ccc(O)cc1)N(Cc1ccc2c(c1)OCO2)C3=O (stereo unspecified),inactive
16,Brc1cccc(-c2nnn3c2nc(NC2CCCCC2)c2ccccc23)c1,inactive
17,C/C(=N\O)C1(C)N(O)C(C)(C)C(c2ccc(Br)cc2)=[N+]1[O-] (stereo unspecified),inactive
18,C/C(=N\Nc1nc(Nc2ccccc2)nc(N2CCOCC2)n1)c1cccs1,19 µM (active)
19,O=C(O)C1=NN(c2c(F)c(F)cc(F)c2F)C(=O)CC1,inactive
20,CCOc1ccc(Nc2oc(/C=C/c3ccc(F)cc3)nc2C#N)cc1,inactive
21,O=C(NC1CCN(S(=O)(=O)c2ccc(F)cc2)CC1)c1ccccc1,inactive
22,CC(=O)Oc1ccc(-c2nc3c(C)cccc3c(=O)o2)cc1,inactive
23,O=C(COc1ccccc1)NCc1ccc2c(c1)CCN2C(=O)c1ccc(F)cc1,inactive
24,CCc1ccc(NC(=O)Nc2ccncc2)cc1,9.53 µM (active)
25,O=C(c1c(Cl)nc2sccn12)N1CCCc2ccccc21,inactive
26,O=C(NC(Cc1c[nH]c2ccccc12)C(=O)N/N=C/c1ccc(Br)cc1)c1cccs1 (stereo unspecified),inactive

row,SMILES,Potency
1,NC(=O)NCCCC(=O)O,inactive
2,O=C(CSc1nnc(SCc2ccc(Cl)cc2)s1)N/N=C/c1ccccc1Cl,6.01 µM (active)
3,COc1ccc(CCNC(=O)c2cnc3sc(N4CCCCCC4)nn3c2=O)cc1OC,inactive
4,O=C(Nc1ccccc1)c1ccco1,inactive
5,O.O.O.O=S(=O)([O-])OC[C@H]1O[C@@H](O[C@]2(COS(=O)(=O)[O-])O[C@H](OS(=O)(=O)[O-])[C@@H](OS(=O)(=O)[O-])[C@@H]2OS(=O)(=O)[O-])[C@H](OS(=O)(=O)[O-])[C@@H](OS(=O)(=O)[O-])[C@@H]1OS(=O)(=O)[O-].[Al],inactive
6,CCn1nc(C)c(/C=N/NC(=O)Cc2ccc(Cl)cc2)c1C,15.1 µM (active)
7,CCOCCOC(=O)C1=C(C)NC(=O)NC1c1ccc2c(c1)OCO2 (stereo unspecified),inactive
8,CCCc1c(C(=O)O)cnn1-c1ccc(Cl)cc1,inactive
9,Oc1cc(O)c2c(c1)OC(c1ccc(O)c(O)c1)C(O)C2 (stereo unspecified),inactive
10,CCc1nnc(NC(=O)C2CCN(C(=O)c3ccccc3C)CC2)s1,inactive
11,Cc1cccc(CSc2nc3ccncc3n2CC(=O)N(C)C2CCCCC2)c1,inactive
12,NC(=O)C1CCN(C(=O)c2cn(-c3ccccc3)nc2-c2cccnc2)CC1,inactive
13,COc1ccccc1CNS(=O)(=O)c1cc(C(=O)NCc2ccccn2)c(Cl)cc1Cl,inactive
14,COc1cc(Cl)ccc1OCc1cc(C(=O)N(C)CCc2c(C)n[nH]c2C)no1,inactive
15,O=c1onc(-c2cccs2)n1Cc1ccccc1,inactive
16,CC(C)N1CCC(NC(=O)Nc2ccccc2)CC1,inactive
17,Cc1ccc(-c2noc(-c3ccccc3C(=O)NCC3CCCO3)n2)cc1 (stereo unspecified),4.78 µM (active)
18,O=C(NNc1ncnc2c1cnn2-c1ccccc1)c1ccco1,inactive
19,O=C(C(=O)N1CCc2ccccc2C1)N1CCc2ccccc2C1,inactive
20,N/C(=N\OC(=O)/C=C/c1ccccc1)c1ccc(Br)cc1,inactive
21,O=C(c1ccc(Cl)c([N+](=O)[O-])c1)N1CCN(c2ccccc2)CC1,inactive
22,COc1ccc(S(=O)(=O)/N=C2\C=C(NS(=O)(=O)c3ccccc3)C(=O)c3ccccc32)cc1,15.1 µM (active)
23,CN1C(=O)/C(=C/c2ccc(C(=O)NC3CCCC3)cc2)Oc2ccccc21,inactive
24,O=C(NCC(c1cccs1)N1CCOCC1)c1cc(-c2ccccn2)nc2ccccc12 (stereo unspecified),inactive
25,Cc1noc(C)c1CCC(=O)O,inactive
26,CCCN(C(=O)c1nc2nccc(C)n2n1)c1c(N)n(Cc2ccccc2)c(=O)[nH]c1=O,inactive

row,SMILES,Potency
1,Cc1c(NC(=O)c2cc(-c3ccc(Br)cc3)on2)c(=O)n(-c2ccccc2)n1C,inactive
2,O=C(NCCc1ccc(F)cc1)c1ccc2nccnc2c1,8.49 µM (active)
3,COc1ccccc1OCc1nc2ccccc2s1,0.601 µM (active)
4,O=C(Cc1nn[nH]n1)NCCC1=CCCCC1,inactive
5,COc1ccccc1CNC(=O)CCn1c(=O)c2ccccc2n(CC(=O)Nc2cccc(Cl)c2)c1=O,inactive
6,O=C(COc1ccc(/C=N/NC(=O)c2ccc(O)cc2)cc1)Nc1ccc([N+](=O)[O-])cc1,inactive
7,O=C(COc1ccccc1)Nc1ccc(C(=O)N2CCCC2)cc1,inactive
8,Cc1ccc(Nc2nc(N)nc(CSc3nnc(C)s3)n2)cc1,10.7 µM (active)
9,Cc1ccc(S(=O)(=O)n2nc(-c3ccc(Cl)cc3)nc2NCc2ccccc2)cc1,inactive
10,CN(C)c1nc(-c2cccnc2)nc(-c2ccc(Cl)cc2)c1C#N,inactive
11,Cc1c(Cl)cccc1NC(=O)CCS(=O)(=O)c1ccc2c(c1)oc(=O)n2C,inactive
12,COc1ccc(OCCCn2c(C)nc3cc(C)c(C)cc32)cc1,inactive
13,COc1cccc(C2=CC(=O)C[C@H](c3ccc(OC)c(OC)c3)C2)c1,inactive
14,CCc1ccc(NC(=O)Cn2c(=O)n(CCC(=O)NCc3ccc4c(c3)OCO4)c(=O)c3ccccc32)cc1,inactive
15,CCCNC(=O)C1CCN(c2nc3ccc(C)cc3[nH]2)CC1,inactive
16,C/C(N)=C(/C#N)C(=O)COC(=O)c1cc(-c2cccc(Br)c2)nc2ccccc12,inactive
17,O=C(CSc1ccccc1)Nc1ccc(C(=O)Nc2cccc(O)c2)cc1,inactive
18,COCCn1c(SCC(=O)Nc2cc(Cl)ccc2OC)nc2c(c1=O)SC(C)C2 (stereo unspecified),inactive
19,O=C(c1ccc(S(=O)(=O)N2CCOCC2)cc1)N1CCN(c2ccccc2)CC1,inactive
20,CC(C)c1ccc(NC(=O)NC2CCCCC2)cc1,6.75 µM (active)
21,CCn1cc(C(=O)N2CCN(c3cc(Cl)ccc3C)CC2)c(=O)c2cc(S(=O)(=O)N3CCCC3)ccc21,inactive
22,COc1cc(OC)cc(-c2c(-c3ccc(F)cc3)c3cc(-c4ccc5cc[nH]c5c4)ccc3n2C)c1,inactive
23,CCCCN(C(=O)c1ccc2ccccc2c1)c1c(N)n(CCCC)c(=O)[nH]c1=O,inactive
